# High-throughput results (PubChem)
# Hits are enriched below; roughly 3.5% of the tested compounds scored in any of these assays.
# FBW7 act = human FBW7 E3 ligase activation, primary screen | normalized activity (activation), % at 26.1 µM | Q969H0 | 0.13% of 650,000 active | AlphaScreen FBW7–phospho-cyclin E peptide binding, activator screen; in the data active = normalized activity above about 1.9%;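 note: purified mutant Fbw7 with reduced substrate affinity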
# GPR151 activ = activates the human receptor GPR151. 1% of 650,000 active. activation, % at 11.2 µM. PathHunter beta-arrestin GPR151 cells, luminescence; in the data active = activation above about 4.9%;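 note: 0% = median of compound wells and 100% = cells with positive control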
# TEAD-YAP block = TEAD-YAP interaction inhibition; HEK-TIYL cells, TEAD-Gal4/YAP UAS-luciferase luminescence; inhibition, % at 9.12 µM; 1.4% of 640,000 active; AID 1259422; in the data active = inhibition above about 32%;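 note: 0% = median of test compound wells and 100% = reference inhibitor wells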
# MITF inh = human MITF inhibition, primary screen; AID 1259374; 0.91% of 650,000 active; AlphaScreen MITF homodimerization, bead proximity signal; O75030; inhibition, % at 2.6 µM; in the data active = inhibition above about 50%;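 note: 0% = vehicle wells with protein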
# Target sequence (O75030 whole entry, looked up): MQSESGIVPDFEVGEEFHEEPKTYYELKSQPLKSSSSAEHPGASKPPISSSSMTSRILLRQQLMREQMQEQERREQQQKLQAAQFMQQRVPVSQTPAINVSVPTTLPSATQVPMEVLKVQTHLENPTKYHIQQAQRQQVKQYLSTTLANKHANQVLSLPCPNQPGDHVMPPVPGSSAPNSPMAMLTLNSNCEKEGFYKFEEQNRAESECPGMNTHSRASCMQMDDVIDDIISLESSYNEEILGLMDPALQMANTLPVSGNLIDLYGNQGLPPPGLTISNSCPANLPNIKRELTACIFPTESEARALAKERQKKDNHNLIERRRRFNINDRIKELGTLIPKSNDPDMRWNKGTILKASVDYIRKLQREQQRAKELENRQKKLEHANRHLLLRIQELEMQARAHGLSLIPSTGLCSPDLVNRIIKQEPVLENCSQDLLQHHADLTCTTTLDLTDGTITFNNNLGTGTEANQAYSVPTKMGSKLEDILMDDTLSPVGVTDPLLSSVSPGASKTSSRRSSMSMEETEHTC
# GPR151 conf act = human GPR151 activation, confirmation screen; shares compounds with GPR151 activ; GPR151 PathHunter beta-arrestin cells, luminescence, 90 min; % of EA-reagent control over plate median; activation, % at 11.2 µM; 6,700 tested, under 10 active; AID 1508609;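 active = mean percent activation across replicates above the confirmation screen cutoff of 4.91%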
# GPR119 counter = activates human GPR119 in a GPR151 counter-screen; 0.3% of 6,700 active; GPR119 PathHunter beta-arrestin cells, luminescence, 90 min; 0 = compound-well median, 100 = enzyme-acceptor control; activation, % at 11.2 µM; shares compounds with GPR151 activ; AID 1508611;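 active = mean percent activation in the counterscreen above 29.09%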;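 note: counterscreen on off-target GPR119 to flag nonselective hits from the GPR151 activator screen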
# Starred values were filed as active, the others as inactive; / = not tested or not shown; ! = not active in a repeat.
SMILES,FBW7 act,GPR151 activ,TEAD-YAP block,MITF inh,GPR151 conf act,GPR119 counter
COC(=O)C1=CN(Cc2ccc(OC)c(OC)c2)C=C(C(=O)OC)C1c1ccc(F)cc1,0,0,-21,-4,/,/
CN1C(=O)/C(=C2\SC(=S)N(c3ccc(CC(=O)O)cc3)C2=O)c2ccccc21,0,6.9*,3,11,0,0
C/C(=N/O)c1ccc(NC2=C(N3CCCC3)C(=O)c3ccccc3C2=O)cc1,-1,5.9*,9,-2,0,4
CC(C)CCn1c(=O)c2sccc2n2c(CCCC(=O)O)nnc12,0,5.2*,1,14,0,-2
N#Cc1cc2cc3c(cc2nc1SCC(=O)Nc1ccc(F)cc1)OCCO3,0,6.2*,7,-8,0,-10
CC(=O)Nc1c2c(nn1-c1nc3ccccc3s1)CCC2,1,0,-10,10,/,/
Brc1cccc(CN2CCC(N3CCCCC3)CC2)c1,0,0,-5,-10,/,/
CCOc1ccc(Cl)cc1/C=C\c1onc(C)c1[N+](=O)[O-],0,3,6,4,/,/
CCOC(=O)c1c(NC(=O)CN2CCOCC2)sc(C(C)=O)c1C,0,8.4*,7,24,0,9
Nc1nc(NCCc2ccc(O)cc2)cc(-c2ccc(C(=O)NC3CC3)cc2)n1,0,6.8*,3,2,-1,-10
CCCOC(=O)c1ccc2c(c1)C(=O)N(c1ccccc1OC)C2=O,0,0,-7,-8,/,/
Cc1ccc(N2C(=O)C3C4C=CC(O4)C3C2=O)cc1 (centres undefined),0,-1,1,-12,/,/
COC(=O)C1=CN(Cc2ccc(Cl)cc2)C=C(C(=O)OC)C1c1ccc(OC)cc1OC,0,0,-1,-22,/,/
CCCCCCCn1c(Cc2ccccc2)nc2ccccc21,0,5.8*,-4,-1,0,-1
COc1ccc(C(=O)NC(=S)Nc2ccccc2O)cc1,0,6.8*,-31,-10,0,-3
COc1ccc(OC)c(NC(=O)c2ccccc2C(F)(F)F)c1,0,6.6*,6,-5,1,-2
CCOC(=O)C1CN(S(=O)(=O)c2ccc(OC)cc2)c2ccccc2O1 (centres undefined),0,6.5*,2,-9,-1,-10
NS(=O)(=O)c1ccc(N2N=C(C(F)(F)F)/C(=C/c3cc(Br)c(O)c(Br)c3)C2=O)cc1,0,0,2,2,/,/
NC(=O)C1(N2CCCCC2)CCN(CC(=O)Nc2ccc(F)c(Cl)c2)CC1,0,-1,-6,5,/,/
O=C1CC(c2ccccc2[N+](=O)[O-])c2ccc3c(O)cccc3c2N1 (centres undefined),0,5.3*,6,-4,0,2
C=CCOc1ccc(/C=C2\SC(NC(C)=O)=NC2=O)cc1OCC,0,1,9,6,/,/
O=C(Cn1nnc(-c2ccccc2Cl)n1)Nc1ccccc1Cl,0,4.9*,9,2,1,-2
C1=C(c2ccc3c(c2)OCO3)Nc2nnnn2C1c1cccs1 (centres undefined),0,0,-17,12,/,/
CC(NS(=O)(=O)c1cc(Cl)ccc1Cl)C(=O)Nc1cccc([N+](=O)[O-])c1 (centres undefined),0,7.7*,6,0,1,7
COc1cc(C(=O)n2nc(N)c3cc4ccc(C)cc4nc32)cc(OC)c1OC,0,7.8*,41*,2,1,11
SMILES,FBW7 act,GPR151 activ,TEAD-YAP block,MITF inh,GPR151 conf act,GPR119 counter
CN1C(=O)c2ccc(S(=O)(=O)c3ccc(C(=O)O)cc3)cc2C1=O,0,5.5*,6,-17,-1,8
O=C(c1cccc2nccnc12)N1CCc2c(nc(N3CCCC3)[nH]c2=O)C1,0,0,1,14,/,/
O=Cc1cccc(-c2ccc(NCCN3CCOCC3)nc2)c1,-1,5.2*,-58,14,0,-1
O=C1NC(c2ccncc2)Nc2ccccc21 (centres undefined),0,1,8,5,/,/
Cc1cc(N2C(=O)NC(=O)/C(=C\c3ccccc3OCC#N)C2=O)ccc1Br,0,5.6*,0,-7,1,19
O=C(NCC1CCCO1)C1CCN(C(=O)N2CCOc3ccccc32)CC1 (centres undefined),0,9.7*,3,8,0,-10
Cc1cccc(N2C(=O)NC(=O)/C(=C/c3ccc(-c4cccc(C(=O)O)c4)o3)C2=O)c1,0,-3,-10,20,/,/
CC(C)COCC(O)CCC(=O)NNC(=S)Nc1ccccc1 (centres undefined),0,6.5*,-5,2,1,14
O=C(c1cnn2c1NC(c1cccs1)CC2C(F)(F)F)N1CCN(C(c2ccccc2)c2ccccc2)CC1 (centres undefined),0,0,-12,6,/,/
CN1CCN(C(=O)c2cc(S(=O)(=O)N3CCCCC3)c[nH]2)CC1,0,5.3*,-5,7,1,-4
CCCS(=O)(=O)c1ncc(Cl)c(C(=O)Nc2cccc(C)c2)n1,0,7.4*,31,-6,-1,0
Cc1cccn2c(CNC3CCOC(C)(C)C3)c(C(=O)N3CCOCC3)nc12 (centres undefined),0,4.9*,-8,0,0,-4
O=C1NC2(CCN(Cc3ccc(F)c(F)c3)CC2)Oc2ccccc21,0,1,-1,2,/,/
CCCSc1nnc2c(n1)OC(/C(C)=C/c1ccccc1)Nc1ccccc1-2 (centres undefined),0,0,-58,-1,/,/
Cc1ccc(S(=O)(=O)N2CCCOC2CNC(=O)C(=O)NCCO)cc1 (centres undefined),0,1,8,8,/,/
COCCCNC(=O)CCCc1cn(C)c2ccccc12,0,6.6*,-8,-6,0,1
COc1ccc2nc(Cl)c(C3CC(c4ccccc4)=NN3C(=O)CCCC(=O)O)cc2c1 (centres undefined),0,5.0*,3,17,0,2
COc1ccc(C(=O)Oc2ccc3c(c2)OCC3=O)cc1OC,1,-1,8,3,/,/
O=C(C1CCN(S(=O)(=O)c2ccccc2)CC1)N1CCCC2CCCCC21 (centres undefined),0,6.2*,4,11,1,5
O=C(O)c1cccc([N+](=O)[O-])c1C(=O)Nc1cccc(Cl)c1Cl,0,7.6*,-2,-2,0,5
CCCCC(C(=O)Nc1cccc(C)c1)N1C(=O)c2cc(Cl)c(Cl)cc2C1=O (centres undefined),0,8.3*,-2,22,1,12
COc1ccccc1C(=O)Nc1ccnn1C1CCN(Cc2ccc3nsnc3c2)CC1,0,5.6*,6,5,1,7
